Laboratory results reported in the supplement of paper PMC10849652.
Of roughly 8,800 targets only a part is listed; those with a hit were picked by preference. About 0.5% of all pairs of compound and target were hits.

Assays:
Assay in all cases: log2 fold change, soluble protein after heating vs DMSO (PISA); higher = thermal stabilisation; K562 lysate, 10 uM; active = over 0.2 and 3.5 SD of the protein, either way, in both replicates (recomputed)
[1] = compound: CCCS(=O)(=O)Nc1ccc(F)c(C(=O)c2c[nH]c3ncc(Cl)cc23)c1F
Procedure, shortened: (§1)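 Soluble protein was defined as the supernatant remaining after 21,000xg for 90 min, following pooling of heated aliquots and adjustment to 0.5% NP-40 at 4°C. Before that, crude K562 extract at 1 mg/mL protein in PBS pH 7.4 with 1 mM MgCl2 was treated with 10 μM compound for 30 min and heated for 3 min across 48°C-58°C. Quantification used TMTpro 16plex LC-MS/MS with channel sums equalised, and values are log-two fold changes in thermal stability relative to solvent controls from duplicates.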

barasertib = compound: CCN(CCCOc1ccc2c(Nc3cc(CC(=O)Nc4cccc(F)c4)[nH]n3)ncnc2c1)CCOP(=O)(O)O [barasertib]
Procedure, shortened: as §1

[2] = compound: CC[C@@H]1C(=O)N(C)c2cnc(Nc3ccc(C(=O)NC4CCN(C)CC4)cc3OC)nc2N1C1CCCC1
Procedure, shortened: as §1

volasertib = compound: CC[C@@H]1C(=O)N(C)c2cnc(Nc3ccc(C(=O)N[C@H]4CC[C@H](N5CCN(CC6CC6)CC5)CC4)cc3OC)nc2N1C(C)C [volasertib]
Procedure, shortened: as §1

[3] = compound: CCn1c(C(=O)N(C2CC2)C2CC2)cc2c3c(ncn3C)c(Nc3cc(C)n(C)n3)nc21
Procedure, shortened: as §1

[4] = compound: CCn1cc(-c2ccnc3[nH]c(-c4cccc(CN(C)C)c4)cc23)c(-c2ccc(NC(=O)N(C)C)cc2)n1
Procedure, shortened: as §1

[5] = compound: CN1CCC(CNc2ccc3ncc(-c4cccc(OC(F)(F)F)c4)n3n2)CC1
Procedure, shortened: as §1

saracatinib = compound: CN1CCN(CCOc2cc(OC3CCOCC3)c3c(Nc4c(Cl)ccc5c4OCO5)ncnc3c2)CC1 [saracatinib]
Procedure, shortened: as §1

sotrastaurin = compound: CN1CCN(c2nc(C3=C(c4c[nH]c5ccccc45)C(=O)NC3=O)c3ccccc3n2)CC1 [sotrastaurin]
Procedure, shortened: as §1

vemurafenib = compound: CCCS(=O)(=O)Nc1ccc(F)c(C(=O)c2c[nH]c3ncc(-c4ccc(Cl)cc4)cc23)c1F [vemurafenib]
Procedure, shortened: as §1

Measured: log2 fold change

PPP1R11 (UniProt O60927)
Chain of UniProt O60927 (O60927 whole entry, looked up): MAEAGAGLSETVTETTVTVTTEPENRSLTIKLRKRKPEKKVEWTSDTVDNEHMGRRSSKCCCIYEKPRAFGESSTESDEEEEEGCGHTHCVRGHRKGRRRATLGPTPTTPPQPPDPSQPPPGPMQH
inactive: [1] 0.069 | barasertib -0.04 | [2] 0.153 | volasertib 0.046 | [3] -0.101 | [4] 0.16 | [5] -0.067 | saracatinib -0.05 | sotrastaurin 0.001

PHC1 (UniProt P78364)
Chain of UniProt P78364 (P78364 whole entry, looked up): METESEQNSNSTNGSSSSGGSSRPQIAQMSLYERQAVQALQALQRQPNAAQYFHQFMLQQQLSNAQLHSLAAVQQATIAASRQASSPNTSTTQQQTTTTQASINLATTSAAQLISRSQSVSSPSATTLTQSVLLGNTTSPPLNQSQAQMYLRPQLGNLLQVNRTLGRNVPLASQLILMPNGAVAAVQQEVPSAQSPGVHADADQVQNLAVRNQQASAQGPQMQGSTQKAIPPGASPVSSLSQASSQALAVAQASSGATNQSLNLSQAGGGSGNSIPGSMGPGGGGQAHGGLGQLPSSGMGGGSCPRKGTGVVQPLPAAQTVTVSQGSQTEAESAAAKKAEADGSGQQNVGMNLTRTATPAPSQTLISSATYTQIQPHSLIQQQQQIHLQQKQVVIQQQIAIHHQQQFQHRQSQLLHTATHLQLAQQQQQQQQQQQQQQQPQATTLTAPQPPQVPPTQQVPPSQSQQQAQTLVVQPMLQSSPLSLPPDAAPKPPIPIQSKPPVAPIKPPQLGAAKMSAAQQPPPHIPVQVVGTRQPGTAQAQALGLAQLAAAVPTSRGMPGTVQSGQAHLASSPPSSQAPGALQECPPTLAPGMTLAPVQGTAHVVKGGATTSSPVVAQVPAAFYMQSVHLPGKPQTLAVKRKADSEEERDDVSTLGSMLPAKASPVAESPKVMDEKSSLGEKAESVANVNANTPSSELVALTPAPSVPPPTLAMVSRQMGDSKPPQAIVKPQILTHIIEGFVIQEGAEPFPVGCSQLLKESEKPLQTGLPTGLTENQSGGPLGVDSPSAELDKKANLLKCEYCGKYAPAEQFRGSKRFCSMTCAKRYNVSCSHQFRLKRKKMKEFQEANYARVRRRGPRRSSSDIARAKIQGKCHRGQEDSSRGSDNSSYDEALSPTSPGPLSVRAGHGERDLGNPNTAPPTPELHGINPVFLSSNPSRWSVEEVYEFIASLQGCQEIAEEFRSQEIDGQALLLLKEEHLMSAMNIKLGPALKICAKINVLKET
inactive: vemurafenib 0.042 | barasertib 0.034 | [2] 0.097 | saracatinib 0.066 | sotrastaurin -0.354

PRADC1 (UniProt Q9BSG0)
inactive: [1] 0.011 | volasertib 0.074 | [3] -0.05 | [4] 0.057 | [5] 0.101 | saracatinib 0.054 | sotrastaurin -0.015
active: barasertib -0.509

PHGDH, A0A286YFE1
inactive: [1] 0.158 | barasertib 0.364 | volasertib 0.083 | saracatinib -0.318

PLXND1 (UniProt Q9Y4D7)
inactive: barasertib 0.045 | [3] -0.214 | saracatinib 0.018 | sotrastaurin 0.012

PCBP2 (UniProt F8W0G4)
inactive: vemurafenib 0.121 | barasertib 0.035 | [2] -0.253 | [3] -0.066 | saracatinib 0.005

PHKG1 isoform 2 (UniProt Q16816)
active: [4] -0.867
inactive: vemurafenib -0.197 | [1] -0.037 | [2] -0.062 | volasertib 0.033 | [3] 0.054 | [5] 0.64 | saracatinib 0.177 | sotrastaurin -0.269

PCLAF (UniProt Q15004)
Chain of UniProt Q15004 (Q15004 whole entry, looked up): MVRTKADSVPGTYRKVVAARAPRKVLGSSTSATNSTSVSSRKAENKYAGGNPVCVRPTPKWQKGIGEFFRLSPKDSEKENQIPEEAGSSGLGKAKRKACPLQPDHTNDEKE
inactive: vemurafenib -0.016 | barasertib -0.068 | [2] 0.057 | [3] -0.033 | [4] -0.067 | [5] 0.121 | saracatinib -0.013 | sotrastaurin 0.011

PPP2R5C isoform 2 (UniProt Q13362)
inactive: vemurafenib 0.014 | barasertib -0.267 | [3] -0.081 | [4] -0.023 | [5] -0.033 | saracatinib 0.014 | sotrastaurin 0.134

PNPLA4 (UniProt P41247)
inactive: vemurafenib 0.098 | [2] 0.002 | [3] -0.111 | [4] 0.165 | [5] 0.414 | saracatinib 0.009 | sotrastaurin -0.013

PCBP2 (UniProt F8VRH0)
inactive: [1] -0.035 | volasertib -0.058 | [3] -0.138 | [4] -0.033 | [5] -0.047 | sotrastaurin -0.066

POM121C (UniProt A8CG34)
inactive: [1] -0.037 | barasertib 0.201 | volasertib -0.101 | [3] 0.045 | [4] 0.146 | [5] 0.158

PHOSPHO2 (UniProt C9JD35)
inactive: [2] -0.432 | sotrastaurin -0.027

PRG4 (UniProt Q92954)
inactive: [1] -0.038 | barasertib 0.332 | volasertib 0.054 | [3] -0.03 | [4] -0.179 | [5] 0.229 | saracatinib 0.009 | sotrastaurin -0.02

PMS1 (UniProt P54277)
inactive: vemurafenib 0.037 | barasertib 0.193 | [2] 0.019 | [3] -0.028 | [4] -0.01 | [5] -0.051 | saracatinib 0.016 | sotrastaurin -0.002

PDIA4, A0A499FI48
inactive: [5] -0.33 | saracatinib 0.03 | sotrastaurin -0.048
active: [4] 1.69

POLR2M (UniProt Q6EEV4)
Chain of UniProt Q6EEV4 (Q6EEV4 whole entry, looked up): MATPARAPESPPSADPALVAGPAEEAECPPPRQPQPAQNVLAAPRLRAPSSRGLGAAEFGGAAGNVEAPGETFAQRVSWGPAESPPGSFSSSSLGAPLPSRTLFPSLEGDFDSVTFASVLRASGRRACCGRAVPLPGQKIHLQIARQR
inactive: vemurafenib 0.117 | [1] -0.043 | barasertib 0.176 | [2] 0.032 | volasertib -0.074 | [4] 0.154 | [5] -0.077 | saracatinib 0.016 | sotrastaurin -0.072

PIK3CD (UniProt O00329)
inactive: vemurafenib -0.094 | [1] 0.005 | barasertib -0.046 | volasertib -0.015 | [3] 0.072 | [4] -0.109 | [5] 0.398 | saracatinib -0.04 | sotrastaurin 0.023

PTK2 isoform 2 (UniProt Q05397)
inactive: [1] -0.101 | barasertib 0.05 | [2] -0.076 | volasertib -0.387 | saracatinib -0.063

PIK3CG (UniProt P48736)
Chain of UniProt P48736 (P48736 whole entry, looked up): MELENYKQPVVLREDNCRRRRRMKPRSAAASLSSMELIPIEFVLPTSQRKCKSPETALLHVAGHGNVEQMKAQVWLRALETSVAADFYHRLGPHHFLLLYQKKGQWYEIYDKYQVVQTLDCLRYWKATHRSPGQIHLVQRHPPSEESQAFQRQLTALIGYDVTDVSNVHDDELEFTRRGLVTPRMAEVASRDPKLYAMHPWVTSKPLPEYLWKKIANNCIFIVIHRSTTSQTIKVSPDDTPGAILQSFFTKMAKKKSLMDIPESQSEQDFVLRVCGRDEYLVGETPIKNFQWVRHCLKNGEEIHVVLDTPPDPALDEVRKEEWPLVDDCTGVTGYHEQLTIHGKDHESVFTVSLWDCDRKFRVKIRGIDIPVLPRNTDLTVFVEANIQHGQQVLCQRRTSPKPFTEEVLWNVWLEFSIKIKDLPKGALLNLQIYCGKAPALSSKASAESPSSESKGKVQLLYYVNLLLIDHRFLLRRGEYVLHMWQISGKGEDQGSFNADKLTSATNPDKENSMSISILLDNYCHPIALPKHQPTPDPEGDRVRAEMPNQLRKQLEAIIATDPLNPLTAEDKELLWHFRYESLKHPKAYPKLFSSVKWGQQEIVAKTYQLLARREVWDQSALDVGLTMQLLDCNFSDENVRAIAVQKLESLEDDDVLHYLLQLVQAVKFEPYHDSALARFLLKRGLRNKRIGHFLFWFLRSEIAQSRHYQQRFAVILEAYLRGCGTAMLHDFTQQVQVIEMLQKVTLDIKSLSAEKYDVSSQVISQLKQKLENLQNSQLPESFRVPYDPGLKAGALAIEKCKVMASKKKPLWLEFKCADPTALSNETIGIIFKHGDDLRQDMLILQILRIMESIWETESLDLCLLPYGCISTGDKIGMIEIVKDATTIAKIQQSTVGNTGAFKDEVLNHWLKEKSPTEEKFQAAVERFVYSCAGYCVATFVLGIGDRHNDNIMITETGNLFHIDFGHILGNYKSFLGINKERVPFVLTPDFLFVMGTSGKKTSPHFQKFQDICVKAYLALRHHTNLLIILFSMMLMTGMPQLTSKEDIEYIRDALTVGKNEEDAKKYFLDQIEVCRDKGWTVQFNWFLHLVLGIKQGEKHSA
inactive: vemurafenib 0.028 | barasertib 0.046 | [2] 0.004 | [3] 0.006 | saracatinib 0.028 | sotrastaurin 0.051
active: [4] -0.276 | [5] 0.289

NA (UniProt Q4G0T1)
Chain of UniProt Q4G0T1 (Q4G0T1 whole entry, looked up): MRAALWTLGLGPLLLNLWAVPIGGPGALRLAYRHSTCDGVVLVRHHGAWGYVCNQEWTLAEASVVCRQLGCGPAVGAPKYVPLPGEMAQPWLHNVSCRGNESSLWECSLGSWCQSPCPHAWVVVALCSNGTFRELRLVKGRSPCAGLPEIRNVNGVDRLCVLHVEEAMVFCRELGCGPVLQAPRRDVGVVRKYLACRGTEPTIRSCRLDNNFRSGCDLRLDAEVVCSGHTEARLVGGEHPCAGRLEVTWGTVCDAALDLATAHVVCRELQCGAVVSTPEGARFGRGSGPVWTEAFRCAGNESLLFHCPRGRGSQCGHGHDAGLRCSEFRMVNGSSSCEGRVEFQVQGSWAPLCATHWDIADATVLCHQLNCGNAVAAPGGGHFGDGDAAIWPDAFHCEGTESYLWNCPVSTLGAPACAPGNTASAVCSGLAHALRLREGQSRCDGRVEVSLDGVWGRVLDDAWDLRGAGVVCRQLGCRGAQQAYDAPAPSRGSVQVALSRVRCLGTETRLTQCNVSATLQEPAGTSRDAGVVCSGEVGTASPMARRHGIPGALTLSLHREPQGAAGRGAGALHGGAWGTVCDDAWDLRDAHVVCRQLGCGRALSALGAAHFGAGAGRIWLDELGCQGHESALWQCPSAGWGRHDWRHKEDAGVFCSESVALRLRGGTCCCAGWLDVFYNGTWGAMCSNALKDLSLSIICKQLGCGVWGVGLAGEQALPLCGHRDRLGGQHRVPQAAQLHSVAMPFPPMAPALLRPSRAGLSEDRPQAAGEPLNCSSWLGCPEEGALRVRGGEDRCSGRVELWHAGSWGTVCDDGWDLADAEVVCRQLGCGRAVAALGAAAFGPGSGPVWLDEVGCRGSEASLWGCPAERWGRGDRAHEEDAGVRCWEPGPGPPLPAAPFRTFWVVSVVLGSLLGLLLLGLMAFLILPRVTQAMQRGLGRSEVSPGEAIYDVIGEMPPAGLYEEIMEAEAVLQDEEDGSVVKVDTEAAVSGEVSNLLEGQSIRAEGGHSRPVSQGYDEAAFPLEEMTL
inactive: [3] 0.032 | [4] 0.022 | [5] 0.026 | saracatinib -0.033 | sotrastaurin 0.129

PYGO2 (UniProt Q9BRQ0)
inactive: barasertib 0.036 | [2] -0.106 | [3] 0 | [4] -0.044 | [5] 0.042 | saracatinib 0.07 | sotrastaurin -0.022

PPME1 (UniProt Q9Y570)
inactive: [1] -0.042 | barasertib 0.026 | [2] 0.104 | volasertib -0.012 | saracatinib -0.043

PIAS2 (UniProt O75928)
Chain of UniProt O75928 (O75928 whole entry, looked up): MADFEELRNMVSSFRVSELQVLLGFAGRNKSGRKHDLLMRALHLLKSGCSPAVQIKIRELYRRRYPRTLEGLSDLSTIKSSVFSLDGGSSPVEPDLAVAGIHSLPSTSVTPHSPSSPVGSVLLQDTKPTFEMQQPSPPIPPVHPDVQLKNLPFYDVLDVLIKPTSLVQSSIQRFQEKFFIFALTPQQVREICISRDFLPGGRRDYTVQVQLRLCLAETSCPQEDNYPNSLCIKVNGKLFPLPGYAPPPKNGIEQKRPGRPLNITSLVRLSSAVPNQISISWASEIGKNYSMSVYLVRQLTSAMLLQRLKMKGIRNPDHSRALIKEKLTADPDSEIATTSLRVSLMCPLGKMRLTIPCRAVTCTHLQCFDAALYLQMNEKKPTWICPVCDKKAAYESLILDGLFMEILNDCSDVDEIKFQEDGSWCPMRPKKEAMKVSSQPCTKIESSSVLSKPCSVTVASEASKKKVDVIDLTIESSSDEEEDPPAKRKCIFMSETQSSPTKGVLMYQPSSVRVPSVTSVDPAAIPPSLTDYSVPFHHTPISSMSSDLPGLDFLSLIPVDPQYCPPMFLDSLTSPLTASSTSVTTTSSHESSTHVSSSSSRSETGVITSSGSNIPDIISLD
inactive: vemurafenib -0.263 | [2] -0.026 | [3] 0.003 | saracatinib 0.044 | sotrastaurin -0.033

PFN3 (UniProt P60673)
active: [4] -0.706
inactive: vemurafenib 0.059 | [1] 0 | [2] 0.112 | volasertib 0.056 | [5] 0.109 | sotrastaurin 0.042

PTMA isoform 2 (UniProt P06454)
inactive: barasertib -0.09

PIM1 isoform 2 (UniProt P11309)
inactive: vemurafenib -0.061 | barasertib 0.139 | [2] 0.002 | [3] 0.073 | [4] -0.068 | saracatinib 0
active: [5] 1.46 | sotrastaurin 0.593

PREP (UniProt H0Y5Y0)
inactive: [1] 0.019 | volasertib 0.079 | [4] 0.678 | [5] -0.144

PRR4 (UniProt Q16378)
active: [5] -1.21
inactive: vemurafenib 0.367 | [1] 0.038 | [2] -0.21 | volasertib -0.046 | [3] -0.005 | [4] 0.358

PRIMPOL (UniProt Q96LW4)
Chain of UniProt Q96LW4 (Q96LW4 whole entry, looked up): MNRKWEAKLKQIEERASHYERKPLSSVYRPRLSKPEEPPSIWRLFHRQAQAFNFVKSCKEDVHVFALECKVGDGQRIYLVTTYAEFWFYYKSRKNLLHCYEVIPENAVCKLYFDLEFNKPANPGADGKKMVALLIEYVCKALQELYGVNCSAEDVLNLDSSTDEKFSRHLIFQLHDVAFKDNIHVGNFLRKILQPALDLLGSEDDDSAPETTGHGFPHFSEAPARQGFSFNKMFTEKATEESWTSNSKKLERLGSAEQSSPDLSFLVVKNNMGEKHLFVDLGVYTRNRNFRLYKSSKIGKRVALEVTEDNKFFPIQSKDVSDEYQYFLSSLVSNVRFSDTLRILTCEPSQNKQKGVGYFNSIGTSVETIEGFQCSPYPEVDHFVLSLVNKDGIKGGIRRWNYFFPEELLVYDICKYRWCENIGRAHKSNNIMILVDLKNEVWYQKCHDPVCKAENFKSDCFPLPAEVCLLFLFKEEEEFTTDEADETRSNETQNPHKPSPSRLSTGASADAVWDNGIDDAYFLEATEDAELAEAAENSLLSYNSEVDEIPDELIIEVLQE
inactive: vemurafenib -0.02 | barasertib -0.083 | [2] -0.095 | [3] 0.011 | saracatinib 0.014 | sotrastaurin 0.089

PEX2 (UniProt P28328)
Chain of UniProt P28328 (P28328 whole entry, looked up): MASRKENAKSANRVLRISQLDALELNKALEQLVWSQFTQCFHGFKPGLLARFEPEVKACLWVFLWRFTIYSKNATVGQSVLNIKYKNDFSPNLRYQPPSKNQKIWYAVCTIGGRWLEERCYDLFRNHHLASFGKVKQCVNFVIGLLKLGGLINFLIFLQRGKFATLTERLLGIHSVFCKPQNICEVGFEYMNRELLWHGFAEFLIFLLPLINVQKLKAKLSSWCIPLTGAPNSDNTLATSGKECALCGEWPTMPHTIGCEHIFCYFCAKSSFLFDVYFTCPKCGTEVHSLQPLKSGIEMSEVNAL
inactive: vemurafenib 0.079 | [1] -0.047 | barasertib 0.174 | volasertib 0.024 | [3] 0.052 | [4] 0.011 | [5] 0.024 | saracatinib -0.086 | sotrastaurin 0.036

PIP5K1A (UniProt Q99755)
inactive: [1] 0.029 | barasertib 0.108 | volasertib 0.07 | [3] -0.041 | [4] 0.027 | saracatinib 0.107 | sotrastaurin -0.018
active: [5] -0.514

PLK1 (UniProt P53350)
inactive: vemurafenib 0.053 | [1] -0.009 | barasertib 0.003 | volasertib -0.009 | [3] 0.014 | [4] 0.165 | [5] -0.279 | saracatinib 0.021
active: sotrastaurin -0.335

PDE4DIP (UniProt E9PS60)
active: [4] -0.942
inactive: vemurafenib -0.014 | [2] 0.017 | [5] 0.153 | saracatinib 0.067 | sotrastaurin 0.137

PFN1 (UniProt I3L3D5)
active: [4] 0.924
inactive: [1] -0.142 | barasertib 0.241 | [2] -0.01 | volasertib -0.107 | [3] -0.067 | [5] -0.135

PECR (UniProt Q9BY49)
inactive: [2] 0.023
